According to PubChem BioAssay (NCATS):
Results filed as inconclusive are left out. Where a call stands in place of a potency, no number is given. The source made the active and inactive calls. Calls follow the shape of the dose curve; as a rule, active = well fitted curve in the direction sought with a large enough effect; inconclusive = small, poorly fitted or top-dose-only effect, or another doubt; inactive = no such curve, though single readings can be large; an effect the other way counts as inactive or inconclusive.

Assays:
[1] = qHTS of pediatric cancer cell lines to identify multiple opportunities for drug repurposing: Primary screen for DAOY cells (AID 1347090); also: nearly all actives have a fitted effect of over 55% in size; also: potency is read from the fitted curve at half-maximal effect
Procedure, shortened: (§1)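 Eight- or eleven-point concentration series, 48 h treatment at 37 degrees C in growth media; readout CellTiter-Glo luminescence. Potency and efficacy were taken from the concentration-response curves.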

[2] = qHTS of pediatric cancer cell lines to identify multiple opportunities for drug repurposing: Primary screen for SJ-GBM2 cells (AID 1347091); also: potency is read from the fitted curve at half-maximal effect
Procedure, shortened: as §1

[3] = qHTS of pediatric cancer cell lines to identify multiple opportunities for drug repurposing: Primary screen for A673 cells (AID 1347092); also: nearly all actives have a fitted effect of over 45% in size; also: potency is read from the fitted curve at half-maximal effect
Procedure, shortened: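 Luminescence from CellTiter-Glo, taken after 15 min at room temperature, served as the proxy for metabolically active cells following 48 h treatment. Both potency and efficacy were taken from curves fitted to the titration data.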

[4] = qHTS of pediatric cancer cell lines to identify multiple opportunities for drug repurposing: Primary screen for BT-37 cells (AID 1347094); also: potency is read from the fitted curve at half-maximal effect
Procedure, shortened: (§2)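 Cells plated at 500-1,000/well in growth medium, compounds added after 5 h. MIPE tested at 11 points (from 0.78 nM), NPC at 8 points (from 0.59 nM). CellTiter-Glo luminescence after 48 h; concentration-response curves from primary screen.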

[5] = qHTS of pediatric cancer cell lines to identify multiple opportunities for drug repurposing: Primary screen for NB-EBc1 cells (AID 1347095)
Procedure, shortened: as §2

[6] = qHTS of pediatric cancer cell lines to identify multiple opportunities for drug repurposing: Primary screen for U-2 OS cells (AID 1347096); also: nearly all actives have a fitted effect of over 50% in size
Procedure, shortened: (§3)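 Cells (500-1,000/well) in growth media were settled 5 h at 37 degrees C, then given compounds for 48 h. Viability was read as CellTiter-Glo luminescence. Primary runs used MIPE at 11 points (0.78 nM-46 µM) and NPC at 8 points (0.59 nM-46 µM); follow-ups used 11 points.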

[7] = qHTS of pediatric cancer cell lines to identify multiple opportunities for drug repurposing: Primary screen for Saos-2 cells (AID 1347097); also: nearly all actives have a fitted effect of over 40% in size; also: potency is read from the fitted curve at half-maximal effect
Procedure, shortened: as §2

[8] = qHTS of pediatric cancer cell lines to identify multiple opportunities for drug repurposing: Primary screen for SK-N-SH cells (AID 1347098); also: nearly all actives have a fitted effect of over 65% in size; also: potency is read from the fitted curve at half-maximal effect
Procedure, shortened: (§4)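 Cells (500-1,000/well) rested 5 h, then received compounds for 48 h; metabolically active cells were measured by CellTiter-Glo luminescence. Final concentrations spanned up to 46 µM (MIPE, 11-point) or 0.59 nM-46 µM (NPC, 8-point) in primary screens, 11-point in follow-ups.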

[9] = qHTS of pediatric cancer cell lines to identify multiple opportunities for drug repurposing: Primary screen for NB1643 cells (AID 1347099); also: nearly all actives have a fitted effect of over 50% in size; also: potency is read from the fitted curve at half-maximal effect
Procedure, shortened: as §2

[10] = qHTS of pediatric cancer cell lines to identify multiple opportunities for drug repurposing: Primary screen for LAN-5 cells (AID 1347100); also: potency is read from the fitted curve at half-maximal effect
Procedure, shortened: as §3

[11] = qHTS of pediatric cancer cell lines to identify multiple opportunities for drug repurposing: Primary screen for BT-12 cells (AID 1347101); also: nearly all actives have a fitted effect of over 25% in size; also: potency is read from the fitted curve at half-maximal effect
Procedure, shortened: as §4

[12] = qHTS of pediatric cancer cell lines to identify multiple opportunities for drug repurposing: Primary screen for Rh18 cells (AID 1347102); also: nearly all actives have a fitted effect of over 65% in size; also: potency is read from the fitted curve at half-maximal effect
Procedure, shortened: as §3

[13] = qHTS of pediatric cancer cell lines to identify multiple opportunities for drug repurposing: Primary screen for MG 63 (6-TG R) cells (AID 1347105); also: nearly all actives have a fitted effect of over 50% in size
Procedure, shortened: as §2

[14] = qHTS of pediatric cancer cell lines to identify multiple opportunities for drug repurposing: Primary screen for control Hh wild type fibroblast cells (AID 1347106);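 also: series mostly up to about 46 µM; a drop in luminescence marks cytotoxicity and a rise apparent proliferation; nearly all actives have a fitted effect of over 55% in size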
Procedure, shortened: as §3

[15] = qHTS of pediatric cancer cell lines to identify multiple opportunities for drug repurposing: Primary screen for Rh41 cells (AID 1347108);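 also: series mostly up to about 46 µM; luminescence drop marks cytotoxic hits; nearly all actives have a fitted effect of over 70% in size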
Procedure, shortened: as §2

[16] = qHTS of pediatric cancer cell lines to identify multiple opportunities for drug repurposing: Primary screen for OHS-50 cells (AID 1347103); also: nearly all actives have a fitted effect of over 40% in size; also: potency is read from the fitted curve at half-maximal effect
Procedure, shortened: as §4

[17] = qHTS of pediatric cancer cell lines to identify multiple opportunities for drug repurposing: Primary screen for RD cells (AID 1347104); also: nearly all actives have a fitted effect of over 55% in size; also: potency is read from the fitted curve at half-maximal effect
Procedure, shortened: as §2

[18] = qHTS of pediatric cancer cell lines to identify multiple opportunities for drug repurposing: Primary screen for Rh30 cells (AID 1347107); also: nearly all actives have a fitted effect of over 75% in size; also: potency is read from the fitted curve at half-maximal effect
Procedure, shortened: as §3

[19] = qHTS of pediatric cancer cell lines to identify multiple opportunities for drug repurposing: Primary screen for SK-N-MC cells (AID 1347093); also: potency is read from the fitted curve at half-maximal effect
Procedure, shortened: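 Metabolically active cells were quantified by ATP-dependent luminescence (CellTiter-Glo, 15 min at room temperature) following 48 h treatment. Cells had been plated at 500-1,000 per well and settled for 5 h beforehand.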

Structure (SMILES)	Potency [1]	Potency [2]	Potency [3]	Potency [4]	Potency [5]	Potency [6]	Potency [7]	Potency [8]	Potency [9]	Potency [10]	Potency [11]	Potency [12]	Potency [13]	Potency [14]	Potency [15]	Potency [16]	Potency [17]	Potency [18]	Potency [19]
COc1cc2c(cc1OC)C(=O)CC2	inactive	inactive	inactive	inactive	inactive	inactive	inactive	inactive	inactive	inactive	inactive	inactive	inactive	inactive	inactive				
CCCCC(CC)COC(=O)c1ccccc1C(=O)O (centres undefined)	inactive	inactive	inactive	inactive	inactive	inactive	inactive	inactive	inactive	inactive	inactive	inactive		inactive	inactive	inactive	inactive	inactive	
CCOC(=O)C(=O)c1csc(NC=O)n1	inactive	inactive	inactive	inactive	inactive	inactive	inactive	inactive	inactive	inactive	inactive	inactive	inactive	inactive	inactive	inactive	inactive	inactive	
CCCCCCCCCCCC[N+](C)(C)Cc1ccccc1	16.8 µM (active)	inactive	8.41 µM (active)	15.5 µM (active)			4.73 µM (active)	15.4 µM (active)	6.68 µM (active)	inactive	4.37 µM (active)	2.11 µM (active)				1.74 µM (active)	9.44 µM (active)	18.8 µM (active)	2.66 µM (active)
Cc1ncc([N+](=O)[O-])n1C	inactive	inactive	inactive	inactive	inactive	inactive	inactive	inactive	inactive	inactive	inactive	inactive	inactive	inactive	inactive	inactive	inactive		
CCOC(=O)C(=O)CCCCCCl	inactive	inactive	inactive	inactive		inactive		inactive	inactive	inactive	inactive	inactive	inactive	inactive	inactive	inactive	inactive	inactive	inactive
CC(C)(C)c1ccc(O)c(O)c1	24.3 µM (active)	30.6 µM (active)	15.4 µM (active)				48.6 µM (active)	25 µM (active)	17.2 µM (active)	19.3 µM (active)	25.2 µM (active)						8.63 µM (active)		6.86 µM (active)
COc1ccc(/C(C)=C/C(=O)O)c(OC)c1	inactive	inactive	inactive	inactive	inactive	inactive	inactive	inactive	inactive	inactive	inactive	inactive	inactive			inactive	inactive	inactive	
CN1CCN(N)CC1	inactive	inactive	inactive	inactive	inactive	inactive		inactive	inactive	inactive	inactive	inactive		inactive	inactive	inactive	inactive	inactive	
CCCCNc1ccc(C(=O)OCCN(CC)CC)cc1	inactive	inactive	inactive	inactive		inactive	inactive	inactive	inactive	inactive	inactive	inactive	inactive	inactive	inactive	inactive	inactive	inactive	
CCCCCOc1ccccc1/C(=C\SC)n1ccnc1	inactive	inactive	26.6 µM (active)			inactive		inactive		inactive		inactive	inactive					inactive	
Cc1ccc(Cl)c(OCC(O)CNC(C)(C)C)c1 (centres undefined)	inactive	inactive	inactive	inactive		inactive	inactive	inactive	inactive	inactive	inactive	inactive	inactive	inactive	inactive			inactive	
CC(C)(C)C(=O)OCOC(=O)C1N2C(=O)CC2S(=O)(=O)C1(C)C (centres undefined)	inactive	inactive	inactive	inactive	inactive	inactive	inactive	inactive	inactive		inactive	inactive	inactive	inactive	inactive	inactive	inactive	inactive	
O=C(OCC(O)CO)c1ccccc1Nc1ccnc2c(C(F)(F)F)cccc12 (centres undefined)	inactive	inactive	inactive	inactive	inactive				inactive	inactive		inactive	inactive	inactive	inactive			inactive	
Cc1cccc(N(C)C(=S)Oc2ccc3c(c2)CCC3)c1	inactive	inactive	inactive	inactive		inactive			inactive	inactive		inactive	inactive	inactive	inactive		inactive	inactive	
Nc1ccc(O)cc1	inactive	inactive	inactive	inactive	inactive	inactive		inactive		15 µM (active)	inactive	inactive	inactive	inactive	inactive	inactive	inactive	inactive	
